Results filed as inconclusive are left out. Unmarked numbers belong to inactive results. The source made the active and inactive calls. The call rests on the fitted dose curve; in most records, active means well fitted curve in the direction sought with a large enough effect; inconclusive means small, poorly fitted or top-dose-only effect, or another doubt; inactive means no such curve, though single readings can be large; an effect the other way counts as inactive or inconclusive.

These results are taken from PubChem BioAssay (NCATS).

The test system of one test is WaGa. Briefly: qHTS assay to identify novel small-molecules to repurpose for Merkel cell carcinoma treatment (AID 1296009). Further: nearly all actives have a fitted effect of over 60% in size. The note with it: MCC and control cell lines, CellTiter-Glo viability, 72 h; series mostly up to 46 µM. Put shortly: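 72 hr, 37 degree celsius; NPC 8-pt / MIPE 11-pt dose response; compound pinned in DMSO; CellTiter-Glo, 10 min RT, luminescence; normalized to no-cell and DMSO controls.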
For orientation: qHTS replaces the single test concentration by a dilution series.

The next test relates to C33A. Briefly: Primary qHTS to identify gynecologic anti-cancer compounds using libraries of approved drugs and bioactive compounds (AID 1345084). Further: nearly all actives have a fitted effect of over 55% in size. The conditions noted are these: Gynecologic cancer cell panel viability, ATPlite luminescence, 48 h; series mostly up to 57.5 µM. Put shortly: (§1)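 ATP-based viability (ATPlite), 1,000 cells/well, 16 h pre-incubation, 48 h compound at 37 C, 5% CO2, 15 min RT before read.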

Another test relates to CASKI. The description is as above. The conditions noted are these: Gynecologic cancer cell panel viability, ATPlite luminescence, 48 h; series mostly up to 57.5 µM. The essentials:
as §1
Background: In ATP-based viability assays light output follows the ATP content of the culture.

For the next test, the system named is Es-2. The description is as above. The conditions noted are these: Gynecologic cancer cell panel viability, ATPlite luminescence, 48 h; series mostly up to 57.5 µM. Put shortly: as §1
The subject of another test is HeLa. Described as above. The conditions noted are these: Gynecologic cancer cell panel viability, ATPlite luminescence, 48 h; series mostly up to 57.5 µM. The essentials: as §1
The test system of a further test is Hek293T. The test is described as above. The conditions noted are these: Gynecologic cancer cell panel viability, ATPlite luminescence, 48 h, control line for the selectivity index; series mostly up to 57.5 µM. Put shortly:
as §1

A further test has as its system OV90. Described as above. The conditions noted are these: Gynecologic cancer cell panel viability, ATPlite luminescence, 48 h; series mostly up to 57.5 µM. Put shortly: as §1
The next test deals with PA-1. The test is described as above. The note with it: Gynecologic cancer cell panel viability, ATPlite luminescence, 48 h; series mostly up to 57.5 µM. Put shortly:
as §1

In a further test the test system is JEG-3. The test is described as above. The conditions noted are these: Gynecologic cancer cell panel viability, ATPlite luminescence, 48 h; series mostly up to 57.5 µM. The essentials:
as §1

Another test relates to CAOV3. The description is as above. The note with it: Gynecologic cancer cell panel viability, ATPlite luminescence, 48 h; series mostly up to 57.5 µM. The essentials:
as §1
Potency means the concentration at half of the fitted maximal effect.

Consider `CC(C)(O)CCc1ccc(OCc2cc(-c3cccc(OC(F)F)c3)c3ncccc3c2)cc1`, for which the Potency entry with WaGa, in the test with C33A, in the test with CASKI, in the test on Es-2, in the test on HeLa and in the test on Hek293T was “inactive” throughout. For the same compound, the Potency result in the test with OV90 and in the test on PA-1 was “inactive” throughout.
Consider `Cc1c(Cn2c(C)nc3c(C(=O)O)cc(N4CCOCC4)cc32)cccc1C(F)(F)F`, for which the Potency result in the test with WaGa, in the test with C33A, in the test on CASKI, with Es-2, with HeLa and in the test with Hek293T was “inactive” each time. Further, the Potency entry in the test on JEG-3, in the test on OV90 and in the test with PA-1 was “inactive” in each case.
On to `Cc1cn2c(-c3cn[nH]c3)cnc2c(Nc2ccc(C(=O)N3CCNCC3)cc2F)n1`, for which the Potency entry in the test with WaGa, in the test on C33A, in the test with CASKI, in the test with Es-2, in the test with Hek293T and in the test with JEG-3 was “inactive” throughout. Moreover, the Potency entry with OV90 was “inactive”.
Turning to `CCc1cc2c(cc1N1CCC(N3CCOCC3)CC1)C(C)(C)c1[nH]c3cc(C#N)ccc3c1C2=O`, the Potency result in the test with WaGa, in the test with C33A, with CASKI, in the test on Es-2, in the test on HeLa and in the test on Hek293T was “inactive” each time. For the same compound, the Potency result in the test on JEG-3, in the test on OV90 and in the test with PA-1 was “inactive” in each case.
Take `CCCCCN(CCC12CC3CC(CC(C3)C1)C2)C(=O)NCCCc1ccncc1`: the Potency result with WaGa, in the test with C33A, with CASKI, in the test on Es-2, with HeLa and in the test with Hek293T was “inactive” in each case. For the same compound, the Potency result with JEG-3, in the test on OV90 and in the test with PA-1 was “inactive” in each case.
With `CN(C)CC(C)(C)CNc1nn2c(-c3ccccc3)nnc2cc1C1CCC1`, in the test on WaGa, the Potency was 0.662 µM (active). Besides, the Potency result in the test with C33A, with CAOV3, in the test on CASKI, with Es-2, in the test on HeLa and in the test on Hek293T was “inactive” throughout. The Potency entry in the test with JEG-3, in the test on OV90 and in the test with PA-1 was “inactive” throughout.
Consider `CCCn1c(=O)c2[nH]c(-c3cnn(Cc4cccc(C(F)(F)F)c4)c3)nc2n(CC)c1=O`, for which the Potency entry in the test on WaGa, in the test on C33A, with CASKI, in the test on Es-2, in the test on HeLa and with Hek293T was “inactive” in each case. The Potency entry with JEG-3, with OV90 and in the test with PA-1 was “inactive” in each case.
On to `Cc1cn2cc(C(=O)N(C)CCO)cc(N[C@@H]3CCOc4cccc(C)c43)c2n1`, for which the Potency result with WaGa, with C33A, with CASKI, in the test on Es-2, in the test on HeLa and in the test on Hek293T was “inactive” in each case. Besides, the Potency result with JEG-3 and in the test on OV90 was “inactive” in each case.
For `Cc1nc2ccc(CN(C)c3ccc(C(=O)N[C@@H](CCC(=O)O)C(=O)O)s3)cc2c(=O)[nH]1`, the Potency in the test with WaGa is 0.0833 µM (active); with JEG-3 it was 0.631 µM (active). Further, the Potency result in the test on C33A, with CAOV3, in the test with CASKI and in the test with Hek293T was “inactive” each time.
For `COc1cccc(-c2ccc(NC(=O)C3=C(C(=O)O)CCC3)c(F)c2)c1`, the Potency with WaGa is 23.5 µM (active). The Potency result in the test with C33A, in the test with CAOV3, with CASKI and in the test with OV90 was “inactive” in each case.
Regarding `Cc1coc2c1C(=O)C(=O)c1c-2ccc2c1CCCC2(C)C`, the Potency entry with WaGa, in the test with C33A, in the test on CAOV3, in the test with CASKI, in the test on Es-2 and in the test on Hek293T was “inactive” throughout. In addition, the Potency entry with PA-1 was “inactive”.
As for `O=c1c2ccccc2nc2n1CCc1c-2[nH]c2ccccc12`, the Potency result in the test on WaGa, in the test on C33A, in the test on CASKI, in the test with Es-2, with HeLa and with Hek293T was “inactive” in each case. Besides, the Potency entry in the test with JEG-3, with OV90 and in the test with PA-1 was “inactive” throughout.
For `Cn1c2ccccc2c2c3c(c4c5ccccc5n(CCC#N)c4c21)CNC3=O`, the Potency with WaGa was 6.62 µM (active). The Potency result in the test on C33A, with CASKI, in the test on HeLa, in the test with Hek293T, in the test with JEG-3 and in the test on OV90 was “inactive” each time.
Consider `COc1cc(Nc2ncc(F)c(Nc3ccc4c(n3)N(COP(=O)(O)O)C(=O)C(C)(C)O4)n2)cc(OC)c1OC`, for which the Potency result in the test on WaGa is “inactive”. For the same compound, the Potency in the test on CAOV3 was 11.2 µM (active); with CASKI it was 17.8 µM (active); in the test on HeLa, 3.55 µM (active); in the test with OV90, 12.6 µM (active); with PA-1 it was 11.2 µM (active).
`Cc1cnc(-c2cnc(NCCNc3ccc(C#N)cn3)nc2-c2ccc(Cl)cc2Cl)[nH]1`: the Potency result in the test on WaGa, with CASKI, in the test with Es-2, in the test with Hek293T and in the test on PA-1 was “inactive” throughout.
For the compound `Cc1cn(-c2cc(NC(=O)c3ccc(C)c(Nc4nccc(-c5cccnc5)n4)c3)cc(C(F)(F)F)c2)cn1`, the Potency result in the test with C33A, with CAOV3, in the test on CASKI, with Es-2, in the test with HeLa and in the test with Hek293T was “inactive” throughout. Also, the Potency result in the test on JEG-3 and in the test on OV90 was “inactive” in each case. Besides, in the test on PA-1, the Potency was 12.6 µM (active).
Take `CCn1cc(-c2ccnc3[nH]c(-c4cccc(CN(C)C)c4)cc23)c(-c2ccc(NC(=O)N(C)C)cc2)n1`: the Potency with WaGa is 0.0469 µM (active). The Potency result in the test with C33A and with Hek293T was “inactive” each time.
